According to PubChem BioAssay (Tox21):
Inconclusive results are not listed. Values without a mark were called inactive. Activity calls are given as the source filed them. Calls follow the shape of the full dose curve. Bridge positions count the residues as written; N and C are the ends. Square brackets hold non-standard residues; d marks the D form. Peptide text beside a SMILES is read from it. hArg = N=C(N)NCCCC[C@H](N)C(=O)O; Mpa = O=C(O)CCS

biological target: 5-hydroxytryptamine receptor 2A (Homo sapiens) (UniProt P28223); assay: 5-hydroxytryptamine receptor 2A (HTR2A) small molecule antagonists, cell-based qHTS assay (AID 1963586); details: HTR2A-CHO cells, DOI-induced calcium flux, fluorescence; series mostly up to 61.5 µM; activity, negative = inhibition: at the top concentration; also: nearly all actives have a fitted effect of over 45% in size
Source text: National Center for Advancing Translational Sciences [NCATS]
Division of Preclinical Innovation [DPI]
U.S. Environmental Protection Agency [EPA]
National Institutes of Environmental Health Sciences [NIEHS]
National Toxicology Program [NTP]
U.S. Food and Drug Administration [FDA]
The HTR2A receptor is a subtype of the 5-HT2 receptor that belongs to the serotonin receptor family and is a G protein-coupled receptor (GPCR). The HTR2A-CHO cell line stably expressing human 5-hydroxytryptamine receptor 2A (HTR2A) can be used for screening antagonists of interactions between 5-HT2 and its ligands. The HTR2A-CHO calcium flux assay is a homogeneous fluorescence-based assay for detecting the intracellular calcium level using FDSS kinetic plate reader system.
Tox21 Assay Protocol Summary:
HTR2A-CHO cells were dispensed at 2000 cells/3uL/well in 1536-well black-clear bottom plates using a Multidrop Dispenser. After the assay plates were incubated at a 37 C/5% CO2 incubator for 18 h, 3 uL of Dye Loading Buffer was transferred to the assay plate by a Flying Reagent Dispenser. The assay plates were incubated at 37 C for 1h. For antagonist mode, 23 nL of compounds dissolved in DMSO, positive controls or DMSO only was transferred to the assay plate by a pin tool. After 5 min incubation at room temperature, 1.5 uL of 4-Iodo-2,5-dimethoxy-alpha-methylbenzeneethanamine hydrochloride (DOI) at 4nM was added to each well. The fluorescence intensity in the plates was measured using FDSS 7000EX kinetic plate reader for 3 min at 1 sec intervals.
% is scaled to controls: 0 for no effect and ±100 for the full control effect; potency is read from the fitted curve at half-maximal effect.

Sequence of 5-hydroxytryptamine receptor 2A (Homo sapiens) (P28223 whole entry, looked up): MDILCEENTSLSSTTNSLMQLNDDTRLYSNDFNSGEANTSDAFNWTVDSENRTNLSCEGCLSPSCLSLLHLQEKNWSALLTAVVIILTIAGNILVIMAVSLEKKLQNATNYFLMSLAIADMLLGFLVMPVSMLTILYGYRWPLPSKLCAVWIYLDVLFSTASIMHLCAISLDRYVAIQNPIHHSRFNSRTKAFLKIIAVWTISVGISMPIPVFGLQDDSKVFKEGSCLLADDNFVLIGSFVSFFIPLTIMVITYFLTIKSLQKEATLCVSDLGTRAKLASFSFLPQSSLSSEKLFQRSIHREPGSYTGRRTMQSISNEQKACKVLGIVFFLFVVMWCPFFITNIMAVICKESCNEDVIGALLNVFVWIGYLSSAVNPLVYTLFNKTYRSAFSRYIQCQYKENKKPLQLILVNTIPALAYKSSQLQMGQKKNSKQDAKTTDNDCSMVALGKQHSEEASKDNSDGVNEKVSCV

First: NC(=O)C(Cl)(Cl)Cl
Second: CC(C)(CCl)C(=O)Cl
The “activity, negative = inhibition” value of the first is lower: -31.7% for the first, -11.6% for the second.

Going from `CC(Cc1ccccc1)NCCn1cnc2c1c(=O)n(C)c(=O)n2C` (stereo not given) to `S=C=NCCc1ccccc1`, the “activity, negative = inhibition” value rises from -11.2% to -0.123%.

Compared with `O=c1[nH]c(Cl)c(Cl)cc1Cl`, `FC(F)C(F)(F)OCC(Cn1cncn1)c1ccc(Cl)cc1Cl` (stereo not given) is higher in “activity, negative = inhibition” value: -1.44% for the first, 29.6% for the second.

First: [O-][Cl+3]([O-])([O-])O
Second: CC(C)(C)OO
The “activity, negative = inhibition” value of the first is lower: 10.2% for the first, 18.5% for the second.

Compared with `C=CCOC(C)=O`, `C=CC(=O)OCC(C)O` (stereo not given) is lower in “activity, negative = inhibition” value: 13.7% for the first, -18.6% for the second.

Going from `CCOP(=S)(OCC)OC(Cl)C(Cl)(Cl)Cl` (stereo not given) to `CNC(=O)Oc1ccccc1C(C)C`, the “activity, negative = inhibition” value falls from 4.31% to -0.0025%.

Going from `CC(C)[C@H](C(=O)OC(C#N)c1cccc(Oc2ccccc2)c1)c1ccc(OC(F)F)cc1` (stereo not given in full) to `Cc1ccccc1C(=O)Nc1cccc(OC(C)C)c1`, the “activity, negative = inhibition” value rises from -17.2% to -8.22%.

Compared with `COc1ccc(-c2ccccc2)cc1NNC(=O)OC(C)C`, `Nc1ccccc1C(=O)OC/C=C/c1ccccc1` is lower in “activity, negative = inhibition” value: 1.65% for the first, -0.702% for the second.

Going from `CCCN(CCCl)c1c([N+](=O)[O-])cc(C(F)(F)F)cc1[N+](=O)[O-]` to `CCCN(CCC)c1c([N+](=O)[O-])cc(S(N)(=O)=O)cc1[N+](=O)[O-]`, the “activity, negative = inhibition” value rises from -3.1% to -2.65%.

First: Cc1ccc(-c2c(Cl)nc(C#N)n2S(=O)(=O)N(C)C)cc1
Second: O=C1C(=O)c2cccc3cccc1c23
The “activity, negative = inhibition” value of the first is lower: -0.363% for the first, 2.31% for the second.

Compared with `COc1cc(C[C@@H](C)N)c(OC)cc1Br`, `COc1ccc(C=O)cc1O` is higher in “activity, negative = inhibition” value: -81.1% for the first, -32.6% for the second.

Going from `CSSC` to `CSC(C)(C)/C=N/O`, the “activity, negative = inhibition” value falls from 6.95% to 0.251%.

Compared with `Oc1ccc2c3c1O[C@H]1[C@@H](O)C=C[C@H]4[C@@H](C2)NCC[C@@]341`, `CSc1ccc(C(=O)C(C)(C)N2CCOCC2)cc1` is lower in “activity, negative = inhibition” value: -2.55% for the first, -32.6% for the second.

Going from `Cn1[nH]nnc1=S` to `O=C(N[C@H]1CN2CCC1CC2)c1ccc2c(c1)OCCO2`, the “activity, negative = inhibition” value rises from -13.9% to -4.56%.

First: Oc1ccc(C2(c3ccc(O)cc3)c3ccccc3-c3ccccc32)cc1
Second: CC(C)CCCCCCCOC(=O)c1ccccc1C(=O)OCCCCCCCC(C)C
The “activity, negative = inhibition” value of the first is lower: -13.3% for the first, 6.44% for the second.

In the case of `O=S1OC[C@@H]2[C@H](CO1)[C@]1(Cl)C(Cl)=C(Cl)[C@@]2(Cl)C1(Cl)Cl` (stereo not given in full), the “activity, negative = inhibition” value is reported as 6.95%.

In the case of `O=[N+]([O-])c1ccc(O)c([N+](=O)[O-])c1`, the Potency is reported as “inactive”.
In the case of `CC(C)(C)c1ccc(OP(=O)(Oc2ccccc2)Oc2ccccc2)cc1`, the Potency is reported as 8.45 µM (active).
With `Cc1cc(C)c(C(=O)P(=O)(c2ccccc2)c2ccccc2)c(C)c1` the Potency was 10.6 µM (active).
With `COP(=O)(OC)OC(Br)C(Cl)(Cl)Br` (stereo not given) the Potency was “inactive”.

First: O=C(NC(=O)c1cc(F)c(F)cc1Cl)Nc1cc(F)ccc1N1CCC(C(=O)O)CC1
Second: COc1ccc(C(=O)c2c(C)n(CCN3CCOCC3)c3ccccc23)cc1
The “activity, negative = inhibition” value of the first is higher: 23.8% [at 28.5 µM] for the first, 1.67% [at 28.5 µM] for the second.

Going from `NC(=O)[C@@H]1CSSCCC(=O)N[C@@H](CCCCN=C(N)N)C(=O)NCC(=O)N[C@@H](CC(=O)O)C(=O)N[C@@H](Cc2c[nH]c3ccccc23)C(=O)N2CCC[C@H]2C(=O)N1` ([Mpa][hArg]GDWPC-NH2; disulfide 1-7) to `C#C[C@]1(O)C=C[C@H]2[C@@H]3CCC4=CC(=O)CC[C@@H]4[C@H]3CC[C@@]21CC`, the “activity, negative = inhibition” value rises from -0.247% [at 28.5 µM] to 6.06% [at 28.5 µM].

With `Cc1cccc(C)c1NC1=NCCCS1` the “activity, negative = inhibition” value was 13.3% [at 28.5 µM].
